Results: article PMC4336329 (PLoS ONE, 2015)
Among all 310,000 compounds or so, about 14,000 (4.5%) showed an effect of 50% or more. The effect is printed as a negative number. The entries come from a sample that favours strong results as a whole.

Each compound was assayed against human ether-à-go-go-related gene (hERG) potassium channel (human, UniProt Q12809) (assay: primary screen, population patch clamp on CHO cells stably expressing hERG; higher = less effect of the substance).
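Also: peak tail current of the secondary pulse compared with the same well before compound.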

Sequence of human ether-à-go-go-related gene (hERG) potassium channel (Q12809 whole entry, looked up): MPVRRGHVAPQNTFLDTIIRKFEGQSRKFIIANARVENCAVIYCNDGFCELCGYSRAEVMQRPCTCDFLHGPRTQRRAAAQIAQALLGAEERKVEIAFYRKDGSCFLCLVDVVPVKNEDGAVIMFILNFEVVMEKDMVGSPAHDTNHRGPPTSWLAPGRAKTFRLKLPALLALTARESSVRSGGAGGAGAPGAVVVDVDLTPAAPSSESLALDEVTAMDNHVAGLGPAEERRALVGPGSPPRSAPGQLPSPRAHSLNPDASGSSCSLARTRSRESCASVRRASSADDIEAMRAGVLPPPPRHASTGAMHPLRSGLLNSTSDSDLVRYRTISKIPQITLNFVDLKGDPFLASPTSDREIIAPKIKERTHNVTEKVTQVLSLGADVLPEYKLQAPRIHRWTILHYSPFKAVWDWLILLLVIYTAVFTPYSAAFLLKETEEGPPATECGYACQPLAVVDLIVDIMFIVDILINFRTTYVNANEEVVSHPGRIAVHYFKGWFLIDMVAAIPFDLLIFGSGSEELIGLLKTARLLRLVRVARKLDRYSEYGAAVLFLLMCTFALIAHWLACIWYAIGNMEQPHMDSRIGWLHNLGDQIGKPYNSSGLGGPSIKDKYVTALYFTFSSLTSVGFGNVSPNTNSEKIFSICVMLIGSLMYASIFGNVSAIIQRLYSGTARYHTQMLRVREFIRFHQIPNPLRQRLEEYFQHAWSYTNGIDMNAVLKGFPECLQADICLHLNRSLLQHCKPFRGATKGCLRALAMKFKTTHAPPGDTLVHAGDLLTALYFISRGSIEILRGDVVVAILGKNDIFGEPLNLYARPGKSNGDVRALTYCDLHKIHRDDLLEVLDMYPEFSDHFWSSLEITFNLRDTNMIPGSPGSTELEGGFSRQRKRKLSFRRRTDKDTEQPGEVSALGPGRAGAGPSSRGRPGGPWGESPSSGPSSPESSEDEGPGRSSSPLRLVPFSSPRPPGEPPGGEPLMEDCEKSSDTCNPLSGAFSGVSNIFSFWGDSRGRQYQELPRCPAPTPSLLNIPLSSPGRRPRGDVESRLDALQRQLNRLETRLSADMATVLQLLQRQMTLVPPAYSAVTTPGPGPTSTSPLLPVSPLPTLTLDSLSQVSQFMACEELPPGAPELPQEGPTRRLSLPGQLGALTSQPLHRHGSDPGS

SMILES	hERG current change (%, negative = inhibition) at 10uM [%]
C#CCOCCOCCOCCNc1nc(N2CCN(C(=O)CCCCCCCCCCNC(=O)Cn3cc(CCCCCN)nn3)CC2)nc(N2CCN(C(=O)CCCCCCCCCCNC(=O)[C@@H](CCC(=O)O)n3cc(CCCCCN)nn3)CC2)n1	-5.58
O=C(O)CCCN1C(=O)c2ccc(Oc3cccc([N+](=O)[O-])c3)cc2C1=O	17.6
O=C(/C=C/c1ccc([N+](=O)[O-])cc1)NCCc1ccc(F)cc1	-60.3
O=C(CSc1nnc(-c2ccco2)n1-c1ccccc1)NCc1ccco1	-67.8
Cc1c(O)ccc2cc(S(=O)(=O)c3ccccc3)c(=O)oc12	13.8
COc1ccc2sc3ccccc3c(=O)c2c1	-10.1
COc1ccc(C(CCNCc2ccc(N(C)C)cc2)C(C)C)cc1 (stereo not shown)	-40.5
O=C(O)CCNC(=O)OCC1c2ccccc2-c2ccccc21	-6.49
CC1CC(C)CN(CC(O)COc2ccc3c(c2)CCC3)C1.Cl (stereo not shown)	-53.2
Cc1c(CN(C)C)c2c(n1C)C(=O)c1ccc(Br)cc1-2.Cl	-37.3
OCCC1CN(Cc2ccc3c(c2)CCO3)CCN1C1CCCC1 (stereo not shown)	-12.7
CN(C)/C=C(\C#N)S(=O)(=O)c1ccccc1	9.4
CCCCN1C(=S)NC[C@@H]1Cc1ccccc1	-11.8
COc1cc(Br)c(CC(=O)NC2CC2)cc1OC	17.8
COc1ccc(NS(=O)(=O)c2ccc(O)c(C(=O)OCC(=O)N3CCCCC3)c2)cc1	-7.02
COc1cccc(Cn2nc(C(=O)O)c3ccccc3c2=O)c1	9.63
CCN(CC)S(=O)(=O)c1cc(C(=O)Nc2cccnc2Cl)ccc1Cl	8.87
COc1ccccc1OCC(=O)NCC(c1cccs1)N1CCOCC1 (stereo not shown)	-4.48
CC(=O)c1ccc(OCC(O)CN2CCN(CCO)CC2)cc1.Cl (stereo not shown)	9.1
COc1ccc(/C(C)=N/NC(=O)c2nnn(-c3nonc3N)c2-c2ccccc2)cc1	19.8
CCOC(=O)C1(CC2CCCCO2)CCN(Cc2nc(-c3cccs3)oc2C)CC1 (stereo not shown)	-67.6
O=C(c1cc([N+](=O)[O-])ccc1Cl)N1CCN(c2ccc(F)cc2)CC1	-27.9
COc1ccc(C(=O)Nc2cc(C)on2)cc1OC	10
COCCN(C(=O)C1CC(=O)N(Cc2ccccc2)C1)c1nc(-c2ccc([N+](=O)[O-])cc2)cs1 (stereo not shown)	-29.7

SMILES	hERG current change (%, negative = inhibition) at 10uM [%]
CC(C)Cc1cc(C(=O)N2CCN(C(c3ccccc3)c3ccccc3)CC2)no1	0.0803
COc1ccc(OC)c(NC(=O)CSc2ccc3nnc(-c4ccccn4)n3n2)c1	-69
C/C(CC(=O)Nc1ccccn1)=N\NC(=O)Cc1cccc2ccccc12	1.01
O=C(Nc1c2c(nn1-c1ccc(Cl)cc1)CS(=O)(=O)C2)C1CC1	-26.8
COc1cc2c(cc1OC)CN(c1ccc([N+](=O)[O-])cc1Cl)CC2	-41
COc1ccc(-c2cn[nH]c2-c2ccc(OC)cc2)cc1	8.51
CCOC(=O)C1CCCN(C(=O)Cc2ccc(Cl)cc2)C1 (stereo not shown)	6.9
Cc1cccc(N2CC(O)(c3cccs3)[N+]3=C2CCCC3)c1.[Br-] (stereo not shown)	-12.3
FC(F)(F)c1ccc(N2CCN(c3cc(-c4ccccc4)nc4ncnn34)CC2)nc1	-65.1
O=C(Cc1ccc(F)cc1)N1CCC(CC2CC(c3cccc(Br)c3)=NO2)(C(=O)NCC2CCCCC2)CC1 (stereo not shown)	-8.67
CCCCOc1ccc(CN2CCC(O)CC2)cc1	3.42
COc1ccc(OCC(=O)Nc2ccc3c(c2)OCO3)cc1	-0.489
Cn1c2c(c(=O)n1-c1ccccc1)CSCC2	16.5
O=C(c1ccc(F)cc1)c1cn(Cc2ccc(F)cc2)c2cc3c(cc2c1=O)OCCO3	-71.1
Cc1sc2ncnc(N3CCC(C(=O)N(C)CC(=O)Nc4ccccc4Cl)CC3)c2c1C	-67.7
CCOP(=O)(OCC)c1cc(C)c(O)c(C(C)(C)C)c1	-3.41
CCOC(=O)c1ccc(CNC(=O)CSc2nnc(-c3ccncc3)o2)cc1	-1.31
O=C(Nc1cccnc1)c1ccccc1-c1nc(-c2ccccc2F)no1	-16.4
COc1ccc(C(=O)N2CCN(c3ccc(C)cc3C)CC2)cc1OC	-68.5
CS(=O)(=O)N(CC(=O)N1CCOCC1)Cc1ccc(Cl)cc1	4.67
CCOc1ccc(-c2cn[nH]c2N)cc1	-5.03
COCCCN1C(=O)C(=O)/C(=C(/O)c2ccc3c(c2)OCCO3)C1c1ccc(C(=O)OC)cc1 (stereo not shown)	1.43
O=C1CS/C(=N\NC(=O)c2ccccc2)N1	15.6
O=C(c1ccc(Br)cc1)c1cc([N+](=O)[O-])ccc1N1CCOCC1	-30.7

SMILES	hERG current change (%, negative = inhibition) at 10uM [%]
O=C(CSc1nc(CCC2CCCC2)nc2ccccc12)NCc1ccc2c(c1)OCO2	15
CCOC(=O)c1ccc2c(c1)nc(SC(C)C(=O)NCC1CCCO1)n2CC (stereo not shown)	-18.9
Cc1ccc(-c2csc(NC(=O)C3=NN(C4CCS(=O)(=O)C4)C(=O)CC3)n2)cc1 (stereo not shown)	-3.9
CN1C[C@@H]2C[C@@H](c3cccn3-c3nccs3)N3CCC[C@@]23C1=O	-19.2
CCCCn1cnc2sc3c(c2c1=N)CCCC3	-52.1
Cc1cc(Cl)ccc1N(CC(=O)NCc1ccccc1)S(C)(=O)=O	-1.12
COCCN(C(=O)Cc1cccs1)C(C(=O)NC1CCCC1)c1cc(OC)c(OC)c(OC)c1 (stereo not shown)	8.79
COc1ccc(-n2nnnc2SC(C)C(N)=O)cc1 (stereo not shown)	8.68
Cc1oc2ccccc2c1CNC(=O)N(C)C	14.2
CC(=O)c1sc(NC(=O)C2CC(=O)N(Cc3ccccc3)C2)nc1-c1ccccc1 (stereo not shown)	-15
CC(C)N(CCc1ccncc1)C(=S)Nc1ccc(F)c(Cl)c1	-71.7
COc1ccccc1OCC(O)CN1CCN(C(=O)c2ccccc2)CC1.Cl (stereo not shown)	1.39
Cc1ccc(Cl)cc1N1CCN(C(=S)NCc2ccco2)CC1	37.1
NS(=O)(=O)c1ccc(CCNC(=O)[C@@H]2CCCN2S(=O)(=O)c2ccccc2F)cc1	-2.88
COc1cccc(CN2CCC(C(=O)N3CCN(c4ccccc4F)CC3)CC2)c1OC.O=C(O)C(=O)O	-10.2
Cc1cccc(NC(=O)C2(C)CC3c4ccccc4C2c2ccccc23)c1 (stereo not shown)	9.5
CN(C)[C@@H]1CCC[C@H]1OC(=O)C(c1ccccc1)c1ccccc1	-65.2
OC(CN1CCC(Cc2ccccc2)CC1)C(F)(F)F (stereo not shown)	5.97
CCOc1cc(/C=C2\NC(=S)N(C)C2=O)ccc1OCc1ccc(C(=O)O)cc1	14.6
COc1ccc(CCNc2cc(C)[nH]c(=O)c2)cc1OC	29.6
COc1ccc(S(=O)(=O)Nc2nc3ccccc3nc2NCC2CCCO2)cc1 (stereo not shown)	5.29
CC(C)(C)c1ccccc1NC(=S)NC1CCCC1	1.41
COc1ccc(-c2cc(C(F)(F)F)nc(N3CCCCCC3)n2)cc1	2.13
COc1ccccc1C1CCN(Cc2ccc(C)cc2)CC1	-90

SMILES	hERG current change (%, negative = inhibition) at 10uM [%]
CC(=O)Nc1ccc(/C=N/NC(=S)NC(C)C)cc1	21.3
Nc1nc(CN2CCN(c3ccccn3)CC2)nc(Nc2ccc(F)cc2)n1	-67.4
S=C(NC1CCCCC1)N1CCn2cccc2C1c1cccnc1 (stereo not shown)	-8.63
Cc1ccc2nc3c(cc(C(=O)NCCc4ccccc4)c(=N)n3CC3CCCO3)c(=O)n2c1 (stereo not shown)	-76.9
Cc1ccccc1NS(=O)(=O)c1ccc2c3c(cccc13)C(=O)N2C	-4.02
CCn1c(CNC(=O)c2cccs2)nnc1SCC(=O)Nc1ccc(Cl)cc1	-57.5
CCN1CCC(O)(c2ccccc2)C(C(=O)c2ccccc2)C1 (stereo not shown)	-7.58
CN1CCN(CCC(=O)Nc2ccccc2)CC1	-5.19
O=C(O)c1ccc2c(=O)n3cc(C(=O)c4ccccc4O)cc(Cl)c3nc2c1	1.38
COc1ccc2cc(C(=O)C3CCCN(C(=O)c4ccnn4C)C3)ccc2c1 (stereo not shown)	-41.1
Cc1ccc(C(=O)Nc2ccc(S(=O)(=O)N3CCOCC3)cc2)cc1Br	3.46
CC(C)NC(=O)C1CCN(C2CCN(CC3CC=CCC3)CC2)CC1 (stereo not shown)	-15
CCCNC(=O)c1cc(C)no1	12.6
O=S(=O)(c1ccccc1)c1nc(NCc2ccccc2)sc1Cl	-9.88
CC(C)(C)c1ccc(NC(=O)CNC2CCCc3ccccc32)cc1.Cl (stereo not shown)	2.24
COc1ccc(N2Cc3ccccc3C2=O)cc1	16.2
Cc1ccsc1CN(C(=O)c1ccccc1)C1CCS(=O)(=O)C1 (stereo not shown)	2.16
Cc1c(C(=O)NCCCN2CCOCC2)sc2nc(-c3ccccc3)cn12	-48.5
Cn1cc(CC(=O)NC2CCCCC2)c2ccccc21	21.3
CCc1ccc(OCC(=O)N/N=C\c2ccco2)c([N+](=O)[O-])c1	-67.4
Cc1ccc(-c2cc(C(=O)NCCCn3ccnc3)c3ccccc3n2)s1	-70.9
Cc1ccccc1OCC(=O)N1CCC2(CC1)CC(=O)c1ccccc1O2	-57.5
